Laboratory results reported in PubChem BioAssay (NCI).
Several values for one entry are separate records, joined by “and”; a condition that tells them apart may be missing. Equal values may be shown once. Compounds without any hit were thinned out: in the full panel of roughly 83,000, 20% have a hit.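 Activity criterion: percent growth below 10, measured after cells in 96-well plates were exposed to a single compound concentration for 48 hours.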 Activity calls are given as the source filed them.

Each molecule was assayed on UACC-62 melanoma (assay: NCI-60 one-dose screen, 48 h (100 = growth as untreated, 0 = no growth, -100 = all killed)). Settings: 10 µM unless noted.

SMILES | growth
C/C(=C\COc1cc(O)c2c(c1)C(=O)c1cc(C)cc(O)c1C2=O)CCC1OC1(C)C (centres undefined) | 41.3% [100 µM] (inactive) and 6.17% [100 µM] (active)
COC(=O)C(C(=O)C(=O)NC1Nc2ccc(C)cc2S1)c1nc2ccc(Cl)cc2[nH]c1=O (centres undefined) | 77.4% [100 µM] (inactive) and 58.3% [100 µM] (inactive)
CCOC(=O)c1cc(C)nc2c1c(=O)n(-c1ccccc1)c(=O)n2CCCCN1CCN(c2ncccn2)CC1 | 97.1% [100 µM] (inactive) and 82.3% [100 µM] (inactive)
COC(=O)C(=O)C(C(=O)C(=O)Nc1ccccc1OC)c1nc2ccc([N+](=O)[O-])cc2[nH]c1=O (centres undefined) | 41.9% [100 µM] (inactive) and 22.7% [100 µM] (inactive)
NC(=S)Nc1[nH]c(=S)nc2c1SC1=N/C(=C\c3ccco3)C(=O)N12 | 25.1% [100 µM] (inactive) and 18.6% [100 µM] (inactive)
O=C1C=CC=C/C1=C1\N=C(c2ccccc2OCC(=O)c2ccc(Br)cc2)SS1 | 48.5% [100 µM] (inactive) and 35.3% [100 µM] (inactive)
CCC/C(Cl)=N/OC(=O)Nc1cccc(F)c1 | -86.8% [100 µM] (active) and -100% [100 µM] (active)
NNc1[nH]c(=S)[nH]c1C(N)=O | 98.3% [100 µM] (inactive) and 90.9% [100 µM] (inactive)
COc1ccc2c(c1)N(C(C)=O)CN1C(=O)CCC21 (centres undefined) | 87.4% [100 µM] (inactive) and 102% [100 µM] (inactive)
